Results filed as inconclusive are left out. Activity calls are given as the source filed them. Rule for the calls: active = hit-call score of the fitted dose curve at least 0.9, where 1 is the maximum; inconclusive = response in the unintended direction; inactive = score below 0.9.
Each molecule was assayed against Estrogen receptor (Homo sapiens) (UniProt P03372) (assay: OT_ER_ERaERa_0480: Odyssey Thera (OT) 8-hour HEK293T Protein-Complementation Assay for Estrogen Receptor-alpha/-alpha Homodimer (AID 2283351);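 note: rise in fluorescence from reassembled reporter fragments on ERα LBD homodimer in nucleus or whole cell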).
Protocol: OT_ER_ERaERa_0480 is a cell-based assay that uses HEK293T, a human kidney cell line, with measurements taken at 8 hours after chemical dosing in a 384-well plate.OT_ER_ERaERa_0480 is one of one assay component(s) measured or calculated from the OT_ER_ERaERa_0480 assay. It is designed to make measurements of protein fragment complementation, a form of binding reporter, as detected with fluorescence intensity signals by Protein-fragment Complementation technology.Data from the assay component OT_ER_ERaERa_0480 was analyzed into 1 assay endpoint. This assay endpoint, OT_ER_ERaERa_0480, was analyzed in the positive analysis fitting direction relative to DMSO as the negative control and baseline of activity. Using a type of binding reporter, measures of receptor for gain-of-signal activity can be used to understand the binding at the pathway-level as they relate to the gene ESR1. Furthermore, this assay endpoint can be referred to as a primary readout, because the performed assay has only produced 1 assay endpoint. To generalize the intended target to other relatable targets, this assay endpoint is annotated to the nuclear receptor intended target family, where the subfamily is steroidal.
Protein-fragment complementation assay, or PCA, is a method for the identification and quantification of protein-protein interactions. In the PCA, the proteins of interest ("bait" and "prey") are each covalently linked to fragments of a third protein (e.g. DHFR, which acts as a "reporter"). Interaction between the bait and the prey proteins brings the fragments of the reporter protein in close proximity to allow them to form a functional reporter protein whose activity can be measured. The OT ER alpha / ER alpha assay is a homodimer PCA of the ligand binding domain (amino acids 310-547) of human ER alpha stably expressed in HEK293T cells. […] Fluorescent signal in the basal state of the assay is very low and is primarily punctuate and cytoplasmic. Modulation of this assay is quantified as an increase in mean fluorescence intensity in the nucleus (for agonists) or in the nucleus and cytoplasm (antagonists) relative to vehicle controls, and can be quantified on a high content imaging device or a laser scanning cytometer. The latter instrument is favored for this assay because of the rapid mode of data acquisition, the ability to acquire data from the entire cell population in a well (as opposed to a fraction of the well on the high content devices) and the larger dynamic range typically achieved with this instrument. To assess sensitivity of the ER alpha/ER alpha LBD assay to ligand, cells were treated with the ER agonist 17 beta-estradiol (E2) in 10-point concentration- response format for 8 hours and monitored response on a laser scanning plate cytometer (Acumen eX3; TTP Lab Tech).

Sequence of Estrogen receptor (Homo sapiens) (P03372 whole entry, looked up, the tested form may be a part): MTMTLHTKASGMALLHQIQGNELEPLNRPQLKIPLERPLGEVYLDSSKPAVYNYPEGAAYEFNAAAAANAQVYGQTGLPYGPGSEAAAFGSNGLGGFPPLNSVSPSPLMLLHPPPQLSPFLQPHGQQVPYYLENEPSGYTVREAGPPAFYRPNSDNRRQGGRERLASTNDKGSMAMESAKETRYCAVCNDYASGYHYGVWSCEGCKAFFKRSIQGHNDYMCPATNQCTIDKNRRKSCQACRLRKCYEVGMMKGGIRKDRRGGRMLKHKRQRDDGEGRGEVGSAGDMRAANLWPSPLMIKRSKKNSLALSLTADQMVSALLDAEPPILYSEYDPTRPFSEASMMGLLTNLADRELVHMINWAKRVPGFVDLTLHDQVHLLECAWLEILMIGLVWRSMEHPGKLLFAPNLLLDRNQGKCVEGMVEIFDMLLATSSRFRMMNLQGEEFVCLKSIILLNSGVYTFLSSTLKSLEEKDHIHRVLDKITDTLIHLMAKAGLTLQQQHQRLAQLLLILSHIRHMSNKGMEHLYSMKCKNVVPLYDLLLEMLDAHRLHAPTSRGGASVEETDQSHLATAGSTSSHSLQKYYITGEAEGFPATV

Compound	outcome
O=C(O)[C@H](O)[C@@H](O)C(=O)O	inactive
CCOc1ccc2[nH]cc(C(=O)NCc3ccccc3)c(=O)c2n1	inactive
CC(C)CC(C)O (stereo not given)	inactive
CC[C@H](C)C(=O)O[C@H]1C[C@H](O)C=C2C=C[C@H](C)[C@H](CC[C@@H](O)C[C@@H](O)CC(=O)O)[C@H]21	inactive
C[C@@H](Oc1ccc(CNC(=O)c2cccnc2Oc2ccc3c(c2)OCO3)c(F)c1)C(=O)O	inactive
CC(C)CCCCCCOC(=O)C1CCCCC1C(=O)OCCCCCCC(C)C (stereo not given)	inactive
NC(N)=O	inactive
NC(=O)NN=Cc1ccc([N+](=O)[O-])o1	inactive
OC[C@H]1O[C@@H]2O[C@H]3[C@H](O)[C@@H](O)[C@@H](O[C@H]4[C@H](O)[C@@H](O)[C@@H](O[C@H]5[C@H](O)[C@@H](O)[C@@H](O[C@H]6[C@H](O)[C@@H](O)[C@@H](O[C@H]7[C@H](O)[C@@H](O)[C@@H](O[C@H]1[C@H](O)[C@H]2O)O[C@@H]7CO)O[C@@H]6CO)O[C@@H]5CO)O[C@@H]4CO)O[C@@H]3CO	inactive
OCc1ccccc1	inactive
CCCCCCCCCC	inactive
C=CCc1cc(S(=O)(=O)c2ccc(O)c(CC=C)c2)ccc1O	inactive
COc1cc(C(C)C)c2c(c1)S(=O)(=O)N(COc1cc(=O)n3cccc(OCCN4CCCCC4)c3n1)C2=O	inactive
COCc1nnc(-c2ccc[n+]([O-])c2)n1-c1c(Cl)c(Cl)cc2[nH]c(=O)c(=O)[nH]c12	inactive
CCc1ccc(O)c(C(C)(C)C)c1	inactive
CCCCCCCC1CCC(=O)O1 (stereo not given)	inactive
Cn1cc[nH]c1=S	inactive
CCCCCCCCCCCCCCO	inactive
OC[C@H]1O[C@@](CO)(O[C@H]2O[C@H](CO)[C@@H](O)[C@H](O)[C@H]2O)[C@@H](O)[C@@H]1O	inactive
CCCCCCCCCCCCCCCCOS(=O)(=O)O	inactive

Compound	outcome
O=C1CN(N=Cc2ccc([N+](=O)[O-])o2)C(=O)N1	inactive
CCCCCOC(C)=O	inactive
Cc1ccc(S(=O)(=O)NC(=O)NN2CCCCCC2)cc1	inactive
NC(=O)N(O)[C@@H]1COc2cc(OCc3ccccc3)ccc21	inactive
O=C(NO)C1(NS(=O)(=O)c2ccc(Oc3ccc(F)cc3)cc2)CCOCC1	inactive
CC(C)C(=O)Nc1ccc([N+](=O)[O-])c(C(F)(F)F)c1	inactive
c1ccc(C(O[C@@H]2CCCN(CCc3ccc4c(c3)OCO4)C2)c2ccccc2)cc1	inactive
OCCOCCOCCO	inactive
CCCCCCCC/C=C\CCCCCCCC(=O)OC[C@@H](O)[C@H]1OC[C@H](O)[C@H]1O	inactive
COc1cc2c(c(OC)c1OC)-c1ccc(OC)c(=O)cc1[C@@H](NC(C)=O)CC2	inactive
COS(C)(=O)=O	inactive
CCN(CC)C(=S)SSC(=S)N(CC)CC	inactive
CCn1nc(C)c2c1C(=O)NCC(c1ccc(O)cc1)=N2	inactive
Cc1ncc([C@@H](CCCCCCc2ccc3c(n2)NCCC3)CC(=O)O)cn1	inactive
Cc1cccc(O)c1C	inactive
CCCCOC(=O)c1ccccc1	inactive
CCCCCCCCN(C)C	inactive
CCc1cccc(CC)c1N	inactive
OCCNCCO	inactive
NNC(=O)c1ccncc1	inactive

Source: PubChem BioAssay (EPA / NIEHS)
